From PubChem BioAssay (NCATS) come the findings set out here.

Each structure is given as a SMILES string. Inconclusive results are not listed. Active and inactive are the calls of the source. Calls come from the whole dose curve; as a rule, active = well fitted cell-killing curve with a large enough effect; inconclusive = small, poorly fitted or top-dose-only effect, or effect the other way; inactive = no such curve, though single readings can be large or run the other way.
Potency is the fitted concentration of half-maximal effect.

This experiment can be described thus: Quantitative High-Throughput drug screen in 47 multiple myeloma cell lines against the NCATS MIPE library collection: LP1_DSMZ cell viability assay (AID 1918982). Note: nearly all actives have a fitted effect of over 35% in size. Particulars: LP1 myeloma viability, CellTiter-Glo ATP luminescence, 48 h; series mostly up to 45.8 µM; viability (% of control): at the top concentration. The source says: PI: Beverly A. Mock Ph.D.
Laboratory of Cancer Biology and Genetics,
Center for Cancer Research, National Cancer Institute,
National Institute of Health, Bethesda, Maryland
Drug resistance and disease progression are common in multiple myeloma (MM) patients, underscoring the need for new therapeutic combinations. […] We hypothesized that effective combinations would reduce MYC expression and enhance p16 activity. […] These preclinical data identify potentially useful drug combinations for evaluation in drug-resistant MM and reveal potential mechanisms of combined drug sensitivity.
Described herein is the primary MIPE qHTS used to cherrypick compounds. Validated compounds were then further tested for potential synergistic activiy.
[1] Peat TJ, Gaikwad SM, Dubois W, Gyabaah-Kessie N, Zhang S, Gorjifard S, Phyo Z, Andres M, Hughitt VK, Simpson RM, Miller MA, Girvin AT, Taylor A, Williams D, D'Antonio N, Zhang Y, Rajagopalan A, Flietner E, Wilson K, Zhang X, Shinn P, Klumpp-Thomas C, McKnight C, Itkin Z, Chen L, Kazandijian D, Zhang J, Michalowski AM, Simmons JK, Keats J, Thomas CJ, Mock BA. Drug combinations identified by high-throughput screening promote cell cycle transition and upregulate Smad pathways in myeloma. Cancer Lett. 2023 Aug 1;568:216284. doi: 10.1016/j.canlet.2023.216284. Epub 2023 Jun 24. PMID: 37356470; PMCID: PMC10408729.
SEQUENCE No. (e.g., 1, 2, 3, etc.); […] (e.g., Cells, Incubation, Reagent, etc.); VALUE and DESCRIPTION.
1; Cells; 5 uL; white, solid bottom 1536-well Greiner assay plate.
2; Compounds; 23 nL; Kalypsis pin tool (Wako USA) equipped with a 1536-well pin head to transfer to the assay plates.
3; Incubation; 48 hours; 37C incubation.
4; Reagent;5uL; CellTiter Glo (Promega).
5; Detector; 425V; Luminescence; Viewlux PerkinElmer.
NOTES (numbers refer to Sequence numbers above)
1. The cell-based screening methods employed in this study were like those previously published. Briefly, the corresponding myeloma cell lines were screened in 1,536-well plates with 500 cells, 5-uL per well for inhibition of cell viability (assessed by measuring ATP levels with CellTiterGlo).
2. NCATS MIPE 4.0 library of approved and investigational drugs were added using the Kalypsis pin tool. Wells treated with DMSO only for 100% viability and media only for 0% viability were used as controls.
3. The assay plates were covered and incubated for 48 hours in a 37C, 5% CO2 incubator with controlled humidity.
4. After 48 hours, CellTilter-GloTM luminescent substrate mix (Promega) reagent was added to the assay plate and plates we incubated for 5 min at room temperature.
5. Signal was measured as median relative luminescence units on a ViewLux (PerkinElmer) multiplate reader.
[1] Heske CM, Davis MI, Baumgart JT, Wilson K, Gormally MV, Chen L, Zhang X, Ceribelli M, Duveau DY, Guha R, Ferrer M, Arnaldez FI, Ji J, Tran HL, Zhang Y, Mendoza A, Helman LJ, Thomas CJ. Matrix Screen Identifies Synergistic Combination of PARP Inhibitors and Nicotinamide Phosphoribosyltransferase (NAMPT) Inhibitors in Ewing Sarcoma. Clin Cancer Res. 2017 Dec 1;23(23):7301-7311. doi: 10.1158/1078-0432.CCR-17-1121. Epub 2017 Sep 12. PMID: 28899971; PMCID: PMC6636827.
`CCCC(CCC)C(=O)O`: the “viability (% of control)” value is 106% (inactive).

For the compound `CCCc1nc2c(C)cc(-c3nc4ccccc4n3C)cc2n1Cc1ccc(-c2ccccc2C(=O)O)cc1`, the “viability (% of control)” value is 93% (inactive).

`Nc1nc2[nH]cc(CCc3ccc(C(=O)N[C@@H](CCC(=O)O)C(=O)O)cc3)c2c(=O)[nH]1`: the “viability (% of control)” value was 106% (inactive).

For the compound `NC[C@H](O)c1ccc(O)c(O)c1`, the “viability (% of control)” value was 102% (inactive).

Take `O=C(C1CC1)N1CC[C@@H](Cn2c(-c3ccc(-c4ccc5occc5c4)cc3)nc3cnccc32)C1`: the Potency was 10.5 µM (active).

Turning to `CC(C[N+](C)(C)C)OC(N)=O` (stereo not given), the “viability (% of control)” value was 95.9% (inactive).

In the case of `COc1nc(-c2ccc3c(c2)OCO3)n(-c2ccc(NC(=O)CSc3ccccc3)cc2)n1`, the “viability (% of control)” value was 127% (inactive).

As to `CCC(C)N(C)C(=O)c1cc2ccccc2c(-c2ccccc2Cl)n1` (stereo not given), the “viability (% of control)” value was 89.4% (inactive).

Turning to `Cn1c(=O)c(F)c(Nc2ccc(I)cc2F)c2c(=O)n(C[C@@H](O)CO)cnc21`, the “viability (% of control)” value was 89.3% (inactive).

On to `COc1cc2c(cc1OC)CN(CCc1ccc(NC(=O)c3cccc4c(=O)c5cccc(OC)c5[nH]c34)cc1)CC2`, for which the “viability (% of control)” value was 86.9% (inactive).

As for `Cc1ccccc1C(OCCN(C)C)c1ccccc1` (stereo not given), the “viability (% of control)” value was 96.7% (inactive).

With `Cc1cccc(-c2nn(C(=S)Nc3ccccc3)cc2-c2ccnc3ccccc23)n1`, the Potency is 20.9 µM (active).

`COc1ccc2nc(S(=O)Cc3ncc(C)c(OC)c3C)[nH]c2c1` (stereo not given): the “viability (% of control)” value was 98.9% (inactive).

On to `C[C@]12CC[C@H](O)CC1=CC[C@@H]1[C@H]2CC[C@]2(C)C(c3cccnc3)=CC[C@H]12`, for which the “viability (% of control)” value was 107% [at 23.2 µM] (inactive).

As to `COCCNCCCn1c(C(=O)CF)c(-c2ccc(C)cc2)c2c(N)ncnc21`, the Potency was 7.43 µM (active).

On to `CC1(C)SCCN(S(=O)(=O)c2ccc(OCC#CCO)cc2)[C@@H]1C(=O)NO`, for which the Potency is 16.6 µM (active).

Regarding `CS(=O)(=O)c1cccc(CNc2nc(Nc3ccc4c(c3)CCC(=O)N4)ncc2C(F)(F)F)c1`, the Potency was 18.7 µM (active).

On to `CCCS(=O)(=O)Nc1ccc(F)c(C(=O)c2c[nH]c3ncc(Cl)cc23)c1F`, for which the “viability (% of control)” value is 84.6% (inactive).

As to `CC(C=CC1=C(C)CCCC1(C)C)=CC=CC(C)=CC(=O)O`, the “viability (% of control)” value is 84.3% (inactive).

`C[C@H](NC(=O)Cc1cc(F)cc(F)c1)C(=O)N[C@@H]1C(=O)N(C)c2ccccc2-c2ccccc21`: the “viability (% of control)” value was 81.2% (inactive).

In the case of `CCOc1cc(C=C2C(=O)N(c3ccccc3)N=C2C)cc(Cl)c1OCC(=O)OC`, the “viability (% of control)” value is 78.3% (inactive).

As to `Clc1ccc(Nc2nnc(Cc3ccncc3)c3ccccc23)cc1`, the Potency is 11.8 µM (active).

Turning to `COc1c(Cl)cc2c([nH]c3cnccc32)c1NC(=O)c1cccnc1C`, the Potency is 7.43 µM (active).

For the compound `O=C(Nc1ccc(F)c(C(F)(F)F)c1)Nc1nnc(-c2ccncc2)s1`, the Potency was 3.72 µM (active).

For the compound `CC(C)(C)NCC(O)c1ccc(O)c(CO)c1` (stereo not given), the “viability (% of control)” value is 100% (inactive).

Regarding `NC(=O)c1cnccn1`, the “viability (% of control)” value is 142% (inactive).

Consider `CC(C)OC(=O)C1=CN(C(=O)c2ccc(F)c(F)c2)CC(C)(C)c2c1[nH]c1ccccc21`, for which the “viability (% of control)” value was 101% (inactive).

`NC(=O)C1CCCc2c1[nH]c1ccc(Cl)cc21` (stereo not given): the “viability (% of control)” value was 89.6% (inactive).

As to `CCOc1cc(C(=O)Nc2ccc(Cl)c(-c3nc4ccccc4[nH]3)c2)cc(OCC)c1OCC`, the Potency is 14.8 µM (active).

`O=C(O)[C@@H](c1ccc(OCc2ccc3ccccc3n2)cc1)C1CCCC1`: the “viability (% of control)” value was 103% (inactive).

For the compound `CC(C)NCC(O)COc1ccc(COCCOC(C)C)cc1` (stereo not given), the “viability (% of control)” value was 103% (inactive).

For `N[C@@H]1CONC1=O`, the “viability (% of control)” value was 120% (inactive).

In the case of `NCCc1ccc(O)c(O)c1`, the Potency is 8.33 µM (active).

`CC(C)(Sc1ccc(CCN(CCCCC2CCCCC2)C(=O)NC2CCCCC2)cc1)C(=O)O`: the Potency is 16.6 µM (active).

`OC(CN1CCC(Cc2ccc(F)cc2)CC1)c1ccc(Cl)cc1` (stereo not given): the “viability (% of control)” value was 105% (inactive).

For `Cc1cc(C=c2sc3nc4ccccc4n3c2=O)c(C)n1-c1ccccc1`, the “viability (% of control)” value was 88.8% (inactive).

With `CNC(=O)c1ccc(N2C(=S)N(c3ccc(C#N)c(C(F)(F)F)c3)C(=O)C2(C)C)cc1F`, the “viability (% of control)” value was 75.5% (inactive).

Regarding `Clc1cccc(Cl)c1NC1=NCCN1`, the “viability (% of control)” value was 110% (inactive).

For `Nc1nc2c(ncn2COCCO)c(=O)[nH]1`, the “viability (% of control)” value was 114% (inactive).

Turning to `NC(N)=NC(=O)c1nc(Cl)c(N)nc1N`, the “viability (% of control)” value is 98.8% (inactive).
